These results are taken from the supplement of paper PMC6805474.

Experiment [1] deals with Schistosoma mansoni schistosomula (NMRI). Briefly: phenotypic severity score (0-4); higher = more antischistosomal effect, active = 2 or more. Particulars: 10 µM.
In experiment [2] the test system is Schistosoma mansoni schistosomula (Liberian). The experiment in a line: drug effect (1 - score/DMSO control score) (fraction); higher = more antischistosomal effect, active = 0.5 or more; extreme values may be limits of the assay. Particulars: 10 µM. The procedure, abridged: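 Drug effect was calculated by comparing the mean score of the test wells with the mean score of the DMSO wells, and any negative value was set to zero. Duplicate wells of 50 Liberian-strain S. mansoni schistosomula, mechanically transformed from cercariae and pre-incubated at least 12 h, received 10 µM compound in Medium 199 with 5% FCS at 37 °C, 5% CO2, with 0.1% DMSO in the comparison wells. Visual scoring at 10× took place at 24, 48 and 72 h on a quarter-point scale from 3 (normal) to 0 (dead), and a plate counted only if its DMSO wells averaged at least 2.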

Values without a mark were called inactive.
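Wherever phenotypic severity score (0-4) is given: visual microscopic scoring of shape, motility and density changes versus 0.5% DMSO solvent controls, one point per descriptor, degeneracy or death scored 4, mean of duplicate wells.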

As to `CN1CCN(S(=O)(=O)c2ccc(-c3ccc4c(Nc5ncc(Cl)cn5)ccnc4c3)cc2)CC1`, the results for the phenotypic severity score in experiment [1] (24 h), in experiment [1] (48 h) and in experiment [1] (72 h) were 2 (active), 4 (active) and 4 (active), respectively. Besides, the drug effect in experiment [2] (24 h) is 0.6 (active); in experiment [2] (48 h), 0.611 (active); in experiment [2] (72 h), 0.625 (active).

Turning to `CCc1ccc(S(=O)(=O)Nc2cc(CN3CCN(CCC(C)C)CC3)ccc2C)cc1`, the phenotypic severity score is 1 in experiment [1] (24 h), 2 (active) in experiment [1] (48 h) and 4 (active) in experiment [1] (72 h). For the same molecule, the drug effect in experiment [2] (24 h) was 0.25; in experiment [2] (48 h), 0.444; in experiment [2] (72 h), 0.5 (active).

With `FC(F)(F)c1ccc(N(c2cccnc2)C2CCN(c3ccc(C(F)(F)F)cn3)CC2)cc1`, the phenotypic severity score in experiment [1] (24 h) is 0; in experiment [1] (48 h), 0; in experiment [1] (72 h), 1. In addition, the drug effect in experiment [2] (24 h) is 0.2; in experiment [2] (48 h) it was 0.222; in experiment [2] (72 h), 0.312.

Take `CC1=Nc2ccc(Cl)cc2C(c2ccccc2)N1CCNC(=O)CN(C)C` (configuration not stated): the phenotypic severity score in experiment [1] (24 h), in experiment [1] (48 h) and in experiment [1] (72 h) was 0 throughout. The drug effect was 0.35 in experiment [2] (24 h), 0.333 in experiment [2] (48 h) and 0.375 in experiment [2] (72 h).

For `COc1ccc(C2=NN(C3CCCCCC3)C(=O)C2(C)C)cc1OCCCCOc1ccc(-c2nn[nH]n2)cc1`, the phenotypic severity score is 1 in experiment [1] (24 h), 0 in experiment [1] (48 h) and 0 in experiment [1] (72 h). The drug effect in experiment [2] (24 h) is 0.182; in experiment [2] (48 h) it was 0.2; in experiment [2] (72 h), 0.127.

As for `Nc1ncnc2[nH]nc(Cc3cccc4ccccc34)c12`, the phenotypic severity score in experiment [1] (24 h) is 1; in experiment [1] (48 h) it was 2 (active); in experiment [1] (72 h), 3 (active). The drug effect in experiment [2] (24 h) is 0.243; in experiment [2] (48 h), 0.333; in experiment [2] (72 h) it was 0.562 (active).

`CCc1cc(=O)n(C)c(SC(C)C(=O)Nc2ccc(F)cc2)n1` (configuration not stated): the values for the phenotypic severity score in experiment [1] (24 h), in experiment [1] (48 h) and in experiment [1] (72 h) were 0, 0 and 1, respectively. Also, the drug effect in experiment [2] (24 h) is 0.135; in experiment [2] (48 h), 0.111; in experiment [2] (72 h) it was below 0.

Consider `NCCCC(N)(C(=O)O)C(F)F` (configuration not stated), for which the phenotypic severity score in experiment [1] (24 h), in experiment [1] (48 h) and in experiment [1] (72 h) was 0 throughout. For the same molecule, the drug effect in experiment [2] (24 h) is 0.15; in experiment [2] (48 h), 0.135; in experiment [2] (72 h), 0.222.

`O=C(c1cc2ccccc2o1)N1CCN(Cc2ccc3c(c2)OCO3)CC1`: the phenotypic severity score in experiment [1] (24 h), in experiment [1] (48 h) and in experiment [1] (72 h) was 0 each time. Also, the results for the drug effect in experiment [2] (24 h), in experiment [2] (48 h) and in experiment [2] (72 h) were 0.182, 0.15 and 0.236, respectively.

Take `CCOc1ccc2cc(-c3nn(C(C)(C)C)c(N)c3C(N)=O)cnc2c1`: the phenotypic severity score in experiment [1] (24 h), in experiment [1] (48 h) and in experiment [1] (72 h) was 0 in each case. Further, the drug effect in experiment [2] (24 h) was 0.2; in experiment [2] (48 h), 0.243; in experiment [2] (72 h), 0.389.

Turning to `c1ccc2c(c1)CN(CC1CC1)CC1(CCN(Cc3c[nH]c4cnccc34)CC1)O2`, the phenotypic severity score in experiment [1] (24 h), in experiment [1] (48 h) and in experiment [1] (72 h) was 0 throughout. The drug effect in experiment [2] (24 h) was below 0; in experiment [2] (48 h) it was 0.1; in experiment [2] (72 h), 0.211.

`O=C(c1ccco1)N(CCCn1ccnc1)c1nc2c(Cl)cccc2s1`: the phenotypic severity score in experiment [1] (24 h), in experiment [1] (48 h) and in experiment [1] (72 h) was 0 throughout. Further, the drug effect was 0.0909 in experiment [2] (24 h), 0.4 in experiment [2] (48 h) and 0.4 in experiment [2] (72 h).

As for `Cc1ccc(NC(=O)CC2COc3ccccc3O2)cc1Cl` (configuration not stated), the phenotypic severity score in experiment [1] (24 h), in experiment [1] (48 h) and in experiment [1] (72 h) was 0 in each case. Further, the values for the drug effect in experiment [2] (24 h), in experiment [2] (48 h) and in experiment [2] (72 h) were 0.136, 0.3 and 0.4, respectively.

Turning to `N=C(N)Nc1ccc(-c2ccc(-c3ccc(NC(=N)N)cc3Cl)o2)c(Cl)c1`, the phenotypic severity score in experiment [1] (24 h), in experiment [1] (48 h) and in experiment [1] (72 h) was 0 throughout. The figures for the drug effect in experiment [2] (24 h), in experiment [2] (48 h) and in experiment [2] (72 h) were 0.0526, 0.111 and 0.125, respectively.

For `CCOC(=O)NC(=O)c1ccsc1NC(=O)c1nc2ccccc2s1`, the phenotypic severity score in experiment [1] (24 h), in experiment [1] (48 h) and in experiment [1] (72 h) was 0 each time. Also, the drug effect in experiment [2] (24 h) is 0.0909; in experiment [2] (48 h), 0.2; in experiment [2] (72 h) it was 0.182.

For `CS(=O)(=O)c1ccccc1C(=O)N(Cc1ccccc1)c1ccccc1`, the results for the phenotypic severity score in experiment [1] (24 h), in experiment [1] (48 h) and in experiment [1] (72 h) were 0, 1 and 0, respectively. The drug effect in experiment [2] (24 h) was 0.182; in experiment [2] (48 h), 0.4; in experiment [2] (72 h), 0.4.

For the molecule `O=C(Nc1cnc2ccccc2c1)c1cccc(-n2cnnn2)c1`, the phenotypic severity score in experiment [1] (24 h), in experiment [1] (48 h) and in experiment [1] (72 h) was 0 throughout. The results for the drug effect in experiment [2] (24 h), in experiment [2] (48 h) and in experiment [2] (72 h) were below 0, below 0 and 0.0303, respectively.

In the case of `O=C(c1ccc(NCCO)cc1)C1C[C@H]1c1ccc(Cl)cc1` (some centres not stated), the phenotypic severity score in experiment [1] (24 h), in experiment [1] (48 h) and in experiment [1] (72 h) was 0 throughout. Also, the drug effect in experiment [2] (24 h) was 0.135; in experiment [2] (48 h), 0.278; in experiment [2] (72 h), 0.625 (active).

For `OCc1ccc(-c2cncc(Nc3cccc(Cl)c3)c2)cc1`, the phenotypic severity score in experiment [1] (24 h), in experiment [1] (48 h) and in experiment [1] (72 h) was 0 in each case. Also, the drug effect is 0.1 in experiment [2] (24 h), 0.0811 in experiment [2] (48 h) and 0.152 in experiment [2] (72 h).

On to `COc1ccc2nc(C)cc(OCC(=O)Nc3ccccc3OC)c2c1`, for which the phenotypic severity score in experiment [1] (24 h), in experiment [1] (48 h) and in experiment [1] (72 h) was 0 each time. For the same molecule, the drug effect is 0.2 in experiment [2] (24 h), 0.278 in experiment [2] (48 h) and 0.25 in experiment [2] (72 h).

As for `FC(F)(F)c1nnc2ccc(Cl)nn12`, the phenotypic severity score in experiment [1] (24 h) is 1; in experiment [1] (48 h), 0; in experiment [1] (72 h) it was 0. Further, the drug effect in experiment [2] (24 h) was 0.2; in experiment [2] (48 h), 0.189; in experiment [2] (72 h), 0.333.

As to `COc1cc2ncnc(NC3CCN(Cc4ccccc4)CC3)c2cc1OC`, the phenotypic severity score in experiment [1] (24 h), in experiment [1] (48 h) and in experiment [1] (72 h) was 0 in each case. Also, the drug effect in experiment [2] (24 h) was 0.1; in experiment [2] (48 h), 0.135; in experiment [2] (72 h), 0.0556.
